# Only a selection was taken, and the strongest signals are over-represented in it overall.
# B1: OS9 (Arabidopsis thaliana) (protein)
# chain: MRGSHHHHHHGMASMTGGQQMGRDLYDDDDKSRLQIFPAHLVGTFSRNNREPKYKIEFLPEDSPFHPGDNLESMVMLDKHGNRFLCYLPKEEKATSGWTSSQQNISTVMMETQQLVKLKTPDELLQPLSEKCLFRQEGWWSYEFCHQKYVRQLHVEDENKIVQEFFLGTFDPEATAAFNQTVSDASTDASQRYHSHVYTNGTTCDLTGSPAEVEVRFVCAETRAMVTSITELSTCKYALTVQCPTLCKHPLFQLEKPVSHTIHCNAIPVEEDATRNKEEQAVDESPKMIADS
# Tests used:
# Experiment in all cases: glycan array binding signal (z-score within array); higher = stronger binding
# Details in all cases: glycan notation: IUPAC condensed, linker removed; mutation: R201A
# Fuc(a1-2)Gal = target: Fuc(a1-2)Gal
# Procedure, shortened: (§1)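 Columns mapping to the same glycan were averaged after glycan names were converted to IUPAC-condensed notation. The data come from 3228 arrays in the Consortium for Functional Glycomics database, limited to those with an available protein sequence. Binding is reported as a within-array Z-score averaged across arrays of one protein sequence and across linkers.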
# [1] = target: Fuc(a1-2)Gal(b1-3)GalNAc(b1-3)Gal(a1-4)Gal(b1-4)Glc
# Procedure, shortened: as §1
# [2] = target: Fuc(a1-2)Gal(b1-3)GalNAc(b1-4)[Neu5Ac(a2-3)]Gal(b1-4)Glc
# Procedure, shortened: as §1
# Fuc(a1-2)Gal(b1-4)Glc = target: Fuc(a1-2)Gal(b1-4)Glc
# Procedure, shortened: as §1
# [3] = target: Fuc(a1-2)[Gal(a1-3)]Gal(b1-3)GlcNAc
# Procedure, shortened: as §1
# [4] = target: Fuc(a1-2)[Gal(a1-3)]Gal(b1-4)GlcNAc(b1-2)Man(a1-3)[Fuc(a1-2)[Gal(a1-3)]Gal(b1-4)GlcNAc(b1-2)Man(a1-6)]Man(b1-4)GlcNAc(b1-4)GlcNAc
# Procedure, shortened: as §1
# [5] = target: Fuc(a1-2)[Gal(a1-3)]Gal(b1-4)GlcNAc(b1-3)[Fuc(a1-2)[Gal(a1-3)]Gal(b1-4)GlcNAc(b1-6)]GalNAc
# Procedure, shortened: as §1
# [6] = target: Fuc(a1-2)[Gal(a1-3)]Gal(b1-4)GlcNAc(b1-6)GalNAc
# Procedure, shortened: as §1
# [7] = target: Fuc(a1-2)[GalNAc(a1-3)]Gal(b1-4)GlcNAc(b1-2)Man(a1-3)[Fuc(a1-2)[GalNAc(a1-3)]Gal(b1-4)GlcNAc(b1-2)Man(a1-6)]Man(b1-4)GlcNAc(b1-4)[Fuc(a1-6)]GlcNAc
# Procedure, shortened: as §1
# [8] = target: Fuc(a1-2)[GalNAc(a1-3)]Gal(b1-4)GlcNAc(b1-3)Gal(b1-4)GlcNAc(b1-3)Gal(b1-4)GlcNAc
# Procedure, shortened: as §1
# [9] = target: Fuc(a1-3)[Gal(b1-4)]GlcNAc(b1-2)Man(a1-3)[Fuc(a1-3)[Gal(b1-4)]GlcNAc(b1-2)Man(a1-6)]Man(b1-4)GlcNAc(b1-4)[Fuc(a1-6)]GlcNAc
# Procedure, shortened: as §1
# [10] = target: Fuc(a1-3)[Gal3S(b1-4)]GlcNAc
# Procedure, shortened: as §1
# Fuc(a1-4)GlcNAc = target: Fuc(a1-4)GlcNAc
# Procedure, shortened: as §1
# Gal(a1-3)Gal(b1-4)GlcNAc = target: Gal(a1-3)Gal(b1-4)GlcNAc
# Procedure, shortened: as §1
# [11] = target: Gal(a1-3)Gal(b1-4)[Fuc(a1-3)]GlcNAc(b1-2)Man(a1-3)[Gal(a1-3)Gal(b1-4)[Fuc(a1-3)]GlcNAc(b1-2)Man(a1-6)]Man(b1-4)GlcNAc(b1-4)GlcNAc
# Procedure, shortened: as §1
# [12] = target: Gal(a1-4)Gal(b1-4)GlcNAc(b1-3)Gal(b1-4)Glc
# Procedure, shortened: as §1
# [13] = target: Gal(b1-3)GlcNAc(b1-2)Man(a1-3)[Gal(b1-3)GlcNAc(b1-2)Man(a1-6)]Man(b1-4)GlcNAc(b1-4)[Fuc(a1-6)]GlcNAc
# Procedure, shortened: as §1
# [14] = target: Gal(b1-3)GlcNAc(b1-2)Man(a1-3)[GlcNAc(b1-4)][Gal(b1-3)GlcNAc(b1-2)Man(a1-6)]Man(b1-4)GlcNAc(b1-4)GlcNAc
# Procedure, shortened: as §1
# [15] = target: Gal(b1-4)GlcNAc(b1-3)Gal(b1-3)GalNAc
# Procedure, shortened: as §1
# [16] = target: Gal(b1-4)GlcNAc(b1-3)Gal(b1-4)Glc
# Procedure, shortened: as §1
# [17] = target: Gal(b1-4)GlcNAc(b1-3)Gal(b1-4)GlcNAc(b1-3)Gal(b1-4)GlcNAc(b1-3)Gal(b1-4)GlcNAc(b1-3)Gal(b1-4)GlcNAc(b1-2)Man(a1-3)[Gal(b1-4)GlcNAc(b1-3)Gal(b1-4)GlcNAc(b1-3)Gal(b1-4)GlcNAc(b1-3)Gal(b1-4)GlcNAc(b1-3)Gal(b1-4)GlcNAc(b1-2)Man(a1-6)]Man(b1-4)GlcNAc(b1-4)GlcNAc
# Procedure, shortened: as §1
# [18] = target: Gal(b1-4)GlcNAc(b1-3)Gal(b1-4)GlcNAc(b1-3)Gal(b1-4)GlcNAc(b1-3)Gal(b1-4)GlcNAc(b1-3)Gal(b1-4)GlcNAc(b1-3)Gal(b1-4)GlcNAc(b1-2)Man(a1-3)[Gal(b1-4)GlcNAc(b1-3)Gal(b1-4)GlcNAc(b1-3)Gal(b1-4)GlcNAc(b1-3)Gal(b1-4)GlcNAc(b1-3)Gal(b1-4)GlcNAc(b1-3)Gal(b1-4)GlcNAc(b1-2)Man(a1-6)]Man(b1-4)GlcNAc(b1-4)GlcNAc
# Procedure, shortened: as §1
# Gal3S6S(b1-4)GlcNAc6S = target: Gal3S6S(b1-4)GlcNAc6S
# Procedure, shortened: as §1
# Gal6P(b1-4)GlcNAc = target: Gal6P(b1-4)GlcNAc
# Procedure, shortened: as §1
# GalNAc(a1-3)Gal = target: GalNAc(a1-3)Gal
# Procedure, shortened: as §1
# [19] = target: GalNAc(b1-3)Gal(a1-4)Gal(b1-4)GlcNAc
# Procedure, shortened: as §1
binder,measurement,setting,value
B1,glycan array binding signal (z-score),Fuc(a1-2)Gal,0.581
same,glycan array binding signal (z-score),[1],-0.131
same,glycan array binding signal (z-score),[2],-0.246
same,glycan array binding signal (z-score),Fuc(a1-2)Gal(b1-4)Glc,-0.732
same,glycan array binding signal (z-score),[3],-0.124
same,glycan array binding signal (z-score),[4],-0.237
same,glycan array binding signal (z-score),[5],1.25
same,glycan array binding signal (z-score),[6],-0.223
same,glycan array binding signal (z-score),[7],-0.739
same,glycan array binding signal (z-score),[8],2.49
same,glycan array binding signal (z-score),[9],3.48
same,glycan array binding signal (z-score),[10],0.043
same,glycan array binding signal (z-score),Fuc(a1-4)GlcNAc,2.18
same,glycan array binding signal (z-score),Gal(a1-3)Gal(b1-4)GlcNAc,-0.929
same,glycan array binding signal (z-score),[11],0.205
same,glycan array binding signal (z-score),[12],-0.456
same,glycan array binding signal (z-score),[13],-0.307
same,glycan array binding signal (z-score),[14],-0.686
same,glycan array binding signal (z-score),[15],-0.513
same,glycan array binding signal (z-score),[16],-0.35
same,glycan array binding signal (z-score),[17],-0.257
same,glycan array binding signal (z-score),[18],0.133
same,glycan array binding signal (z-score),Gal3S6S(b1-4)GlcNAc6S,3.98
same,glycan array binding signal (z-score),Gal6P(b1-4)GlcNAc,-0.208
same,glycan array binding signal (z-score),GalNAc(a1-3)Gal,1.39
same,glycan array binding signal (z-score),[19],2.17
